The record followed here is PubChem BioAssay (NCATS).

Inconclusive results are not listed. Calls of active or inactive are those of the source. Unless noted, calls come from the whole dose curve; as a rule, active = well fitted curve in the direction sought with a large enough effect; inconclusive = small, poorly fitted or top-dose-only effect, or another doubt; inactive = no such curve, though single readings can be large; an effect the other way counts as inactive or inconclusive. Where a SMILES comes first, the peptide text is derived from it. [ ]: non-standard residue; d: D form. Ala(indol-2-yl) = N[C@@H](Cc1cc2ccccc2[nH]1)C(=O)O; Aib = CC(C)(N)C(=O)O

Assay [1] is described as follows: P-glycoprotein substrates identified in KB-8-5-11 adenocarcinoma cell line, qHTS therapeutic library screen (AID 1346987). Note: nearly all actives have a fitted effect of over 65% in size. Note: potency is the fitted concentration of half-maximal effect. A digest of the protocol:
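Compounds are pinned in dose-response onto KB-8-5-11 cells (500 cells/well, colchicine-free medium) and left 72 h at 37 degree C. CellTiter-Glo luminescence then yields AC50 values.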

The subject of assay [2] is Zika virus NS2B-NS3 protease (unlinked complex). Nature of the assay: Primary screen GU Rhodamine qHTS for Zika virus inhibitors: Unlinked NS2B-NS3 protease assay (AID 1347159). For activity change, negative = inhibition: % is set by controls: 0 for no effect and ±100 for the full control effect. Note: nearly all actives have a fitted effect of over 60% in size. Note: potency is the fitted concentration of half-maximal effect. The gist of the method:
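Buffer 10 mM Tris-HCl pH 8.0, 0.01% Tween 20. Unlinked protease 25 nM; compound preincubation 15 min, RT, protected from light. Substrate Rhod110, 1.5 microM; ~15% conversion in 15 min.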

A short description of assay [3]: Primary qHTS for inhibitors of nuclear receptor binding SET domain protein 2 (NSD2) in an RCH-ACV wild type WT cells (2C) (AID 1645877). Note: nearly all actives have a fitted effect of over 70% in size. Note: potency is the fitted concentration of half-maximal effect.
Assay [4] is described as follows: Primary fluorescence-based thiol-reactive (MSTI) qHTS assay for identification of artifact compounds. (AID 1845221).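 For activity change, negative = thiol reactive: thiol-reactive compounds lower the probe fluorescence signal.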 Note: nearly all actives have a fitted effect of over 65% in size. Note: potency is the fitted concentration of half-maximal effect. A digest of the protocol:
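A multi-concentration qHTS design tested compounds against 4 uM MSTI, pH 7.4 phosphate-buffered saline. Plates were protected from light for 1 h at room temperature before imaging fluorescence.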
Background: In qHTS, concentration-response curves come from the screen itself.

The nature of assay [5]: Primary redox qHTS assay for identification of artifact compounds. (AID 1845223).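 Note: 0% = DMSO and 100% = reference compound.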 A digest of the protocol:
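Redox-cycling detection via DTT (250 uM final) oxidation coupled to Amplex Red (25 uM)/HRP (250 mU/mL) in HBSS. 15 min preincubation plus 30 min after DTT, room temperature. Ex/Em 525/598 nm; 4-parameter Hill fit against DMSO and 10 uM DA3003.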

The test system of assay [6] is KB-3-1. Nature of the assay: Cytotoxic Profiling of Annotated Libraries Using Quantitative High-Throughput Screening (AID 1296008). Note: nearly all actives have a fitted effect of over 60% in size. Note: potency is the fitted concentration of half-maximal effect. The following applies: Five cell lines viability, CellTiter-Glo ATP luminescence, 48-72 h; max response: stronger effect = lower value. A digest of the protocol:
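Compounds were pin-transferred onto cells and incubated 48 or 72 hr at 37 degree Celsius, 95% humidity. CellTiter-Glo was added, plates sat 10 min at room temperature, then ATP-coupled luminescence was imaged as the viability read-out.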
On the technique in general: Cellular ATP, detected with luciferase, serves as a proxy for viable cell number.

The subject of assay [7] is CAOV3. The assay can be described thus: Primary qHTS to identify gynecologic anti-cancer compounds using libraries of approved drugs and bioactive compounds (AID 1345084). For activity change, negative = cytotoxicity: % is set by controls: 0 for no effect and ±100 for the full control effect. Note: nearly all actives have a fitted effect of over 55% in size. Note: potency is the fitted concentration of half-maximal effect. The following applies: Gynecologic cancer cell panel viability, ATPlite luminescence, 48 h; series mostly up to 57.5 µM. The gist of the method: (§1)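 ATP-based viability (ATPlite), 1,000 cells/well, 16 h pre-incubation, 48 h compound at 37 C, 5% CO2, 15 min RT before read.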

The test system of assay [8] is HeLa. The description is as above. The following applies: Gynecologic cancer cell panel viability, ATPlite luminescence, 48 h; series mostly up to 57.5 µM. A digest of the protocol:
as §1

Assay [9] has as its system SKOV3. The assay is described as above. Conditions: Gynecologic cancer cell panel viability, ATPlite luminescence, 48 h; series mostly up to 57.5 µM. The gist of the method: as §1
In assay [10] the target is Cytochrome P450 2D6 (Homo sapiens) (UniProt P10635). Nature of the assay: Cytochrome P450 family 2 subfamily D member 6 (CYP2D6) small molecule antagonists: luciferase biochemical (cell-free) qHTS assay (AID 1645840; active = well fitted curve in the direction sought with a large enough effect in the repeat runs; an effect the other way counts as inactive or inconclusive; note: nearly all actives have a fitted effect of over 55% in size; note: potency is the fitted concentration of half-maximal effect; for activity change, negative = inhibition: % is set by controls: 0 for no effect and ±100 for the full control effect). A digest of the protocol: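 P450-Glo CYP2D6 system: proluciferin substrate converted by enzyme to luciferin, read by luminescence proportional to activity. Enzyme-substrate mix with compound 10 min at room temperature, then NADPH regeneration 1 h before detection reagent.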
Sequence of Cytochrome P450 2D6 (Homo sapiens) (P10635 whole entry, looked up): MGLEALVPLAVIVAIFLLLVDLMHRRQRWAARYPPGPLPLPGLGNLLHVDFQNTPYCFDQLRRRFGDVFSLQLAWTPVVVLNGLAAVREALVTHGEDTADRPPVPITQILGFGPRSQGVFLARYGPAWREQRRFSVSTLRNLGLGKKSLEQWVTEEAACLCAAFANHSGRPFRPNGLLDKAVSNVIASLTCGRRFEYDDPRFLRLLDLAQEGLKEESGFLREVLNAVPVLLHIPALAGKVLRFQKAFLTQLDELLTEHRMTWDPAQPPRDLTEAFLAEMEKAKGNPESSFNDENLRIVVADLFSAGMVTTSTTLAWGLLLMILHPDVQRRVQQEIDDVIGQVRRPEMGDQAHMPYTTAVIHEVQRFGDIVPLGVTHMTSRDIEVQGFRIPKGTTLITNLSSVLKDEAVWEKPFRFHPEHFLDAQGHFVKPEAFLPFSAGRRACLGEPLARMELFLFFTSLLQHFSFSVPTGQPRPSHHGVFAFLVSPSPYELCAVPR

Assay [11] addresses Cytochrome P450 2C9 (Homo sapiens) (UniProt P11712). Nature of the assay: Cytochrome P450 family 2 subfamily C member 9 (CYP2C9) small molecule antagonists: luciferase biochemical (cell-free) qHTS assay (AID 1645842; active = well fitted curve in the direction sought with a large enough effect in the repeat runs; an effect the other way counts as inactive or inconclusive; note: potency is the fitted concentration of half-maximal effect; nearly all actives have a fitted effect of over 55% in size). A digest of the protocol: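 P450-Glo CYP2C9 system: proluciferin substrate with enzyme in mix containing 0.4% BSA, 10 min at room temperature, then NADPH regeneration solution added and incubated 1 h at 37C. Detection reagent stopped reaction; luminescence read after 20 min as RLU.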

Assay [12] has as its target Catechol O-methyltransferase (Homo sapiens) (UniProt P21964). Nature of the assay: Confirmatory Screen for Target Class Profiling of Small Molecule Inhibitors of Methyltransferases (AID 1745852). For activity change, negative = inhibition: % is set by controls: 0 for no effect and ±100 for the full control effect. The following applies: MTase-Glo luminescence, SAH detection, recombinant enzyme; measured here: COMT max response; stronger effect = lower value.
Assay [13] has as its target Guanidinoacetate N-methyltransferase (Homo sapiens) (UniProt Q14353). Described as above. The following applies: activity change, negative = inhibition: at 57.3 µM (top of the series) unless noted.
In assay [14] the target is Nicotinamide N-methyltransferase (Homo sapiens) (UniProt P40261). The description is as above. The following applies: MTase-Glo luminescence, SAH detection, recombinant enzyme; measured here: NNMT max response; stronger effect = lower value.
Sequence of Nicotinamide N-methyltransferase (Homo sapiens) (P40261 whole entry, looked up): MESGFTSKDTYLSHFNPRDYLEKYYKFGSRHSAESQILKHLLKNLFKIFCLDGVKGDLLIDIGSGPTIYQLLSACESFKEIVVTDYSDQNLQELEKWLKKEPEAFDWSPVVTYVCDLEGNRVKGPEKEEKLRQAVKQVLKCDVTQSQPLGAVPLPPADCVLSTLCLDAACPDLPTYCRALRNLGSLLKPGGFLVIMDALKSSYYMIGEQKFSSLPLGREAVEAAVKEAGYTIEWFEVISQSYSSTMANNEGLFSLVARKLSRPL
The target of assay [15] is Phenylethanolamine N-methyltransferase (Homo sapiens) (UniProt P11086). The description is as above. The following applies: MTase-Glo luminescence, SAH detection, recombinant enzyme; measured here: PNMT max response; stronger effect = lower value.
Sequence of Phenylethanolamine N-methyltransferase (Homo sapiens) (P11086 whole entry, looked up): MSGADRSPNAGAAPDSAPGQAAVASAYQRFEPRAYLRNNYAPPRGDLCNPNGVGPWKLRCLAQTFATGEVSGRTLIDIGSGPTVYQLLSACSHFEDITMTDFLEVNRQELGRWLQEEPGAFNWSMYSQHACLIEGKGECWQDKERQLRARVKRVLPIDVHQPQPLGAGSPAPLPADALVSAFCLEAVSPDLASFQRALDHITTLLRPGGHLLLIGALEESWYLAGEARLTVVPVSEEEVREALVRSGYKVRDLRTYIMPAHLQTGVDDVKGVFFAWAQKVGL
Assay [16] can be described thus: qHTS drug screen for cell cycle checkpoint inhibitors in PARPi-resistant BRCA-mutant ovarian cancer cell lines. (AID 1963452; calls by dose curve; note: potency is the fitted concentration of half-maximal effect). Conditions: PEO1/OlaR viability, CellTiter-Glo luminescence, 96 h; for Z-AUC: stronger effect = lower value. A digest of the protocol: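 PEO1, PEO4 and PEO1/OlaR ovarian cancer cells, 600 per well, exposed 96 h at 37C to a dilution series. Viability read by CellTiter-Glo luminescence, normalized to DMSO and empty wells; activity summarized as Z-AUC.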

The nature of assay [17]: P-glycoprotein substrates identified in KB-3-1 adenocarcinoma cell line, qHTS therapeutic library screen (AID 1346986). Note: nearly all actives have a fitted effect of over 60% in size. A digest of the protocol: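 72 h cell-killing screen, 500 cells/well, CellTiter-Glo luminescence. Paired lines KB-3-1/KB-8-5-11; P-gp dependence checked by tariquidar co-treatment and HEK-293 MDR-19 versus empty-vector cells.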

Sequence of Catechol O-methyltransferase (Homo sapiens) (P21964 whole entry, looked up): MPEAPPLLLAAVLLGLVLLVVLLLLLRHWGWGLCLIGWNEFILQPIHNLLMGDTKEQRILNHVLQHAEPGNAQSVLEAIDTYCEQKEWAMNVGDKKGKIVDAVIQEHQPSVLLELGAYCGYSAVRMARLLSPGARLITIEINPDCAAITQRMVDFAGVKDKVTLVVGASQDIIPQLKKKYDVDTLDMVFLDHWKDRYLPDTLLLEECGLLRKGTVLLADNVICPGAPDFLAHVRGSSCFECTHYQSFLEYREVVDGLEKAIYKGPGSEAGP
Sequence of Cytochrome P450 2C9 (Homo sapiens) (P11712 whole entry, looked up): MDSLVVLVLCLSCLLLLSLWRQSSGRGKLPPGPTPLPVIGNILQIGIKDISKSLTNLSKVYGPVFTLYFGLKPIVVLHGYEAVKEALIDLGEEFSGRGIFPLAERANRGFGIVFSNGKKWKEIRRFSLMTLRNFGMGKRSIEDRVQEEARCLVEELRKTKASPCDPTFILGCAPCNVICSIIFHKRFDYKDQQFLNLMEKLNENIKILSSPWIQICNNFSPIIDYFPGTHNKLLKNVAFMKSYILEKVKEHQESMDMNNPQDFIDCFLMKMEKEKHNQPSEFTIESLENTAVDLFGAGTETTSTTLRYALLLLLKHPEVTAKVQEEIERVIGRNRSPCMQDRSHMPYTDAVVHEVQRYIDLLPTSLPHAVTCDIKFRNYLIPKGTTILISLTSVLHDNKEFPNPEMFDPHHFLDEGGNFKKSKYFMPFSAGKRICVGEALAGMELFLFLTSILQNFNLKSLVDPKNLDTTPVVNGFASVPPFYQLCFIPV

Consider `CC(=O)OC[C@]12C[C@H](O)C(C)=C[C@H]1O[C@@H]1[C@H](O)[C@@H](O)[C@@]2(C)[C@]12CO2`, for which the Potency in assay [1] is 4040 nM (active); in assay [3] it was 713 nM (active); in assay [6], 2270 nM (active); in assay [7], 3980 nM (active); in assay [8] it was 7940 nM (active); in assay [9], 3980 nM (active). For the same compound, the Potency result in assay [2], in [4] and in [5] was “inactive” each time.
`CC(=O)O[C@@H]1[C@@H](O)[C@H]2O[C@@H]3C=C(C)[C@@H](O)C[C@]3(CO)[C@]1(C)[C@]21CO1`: the Potency in assay [1] is 904 nM (active); in [3], 358 nM (active); in assay [6], 805 nM (active); in assay [8], 2510 nM (active); in assay [9] it was 1260 nM (active). Besides, the Potency result in assay [2], in assay [4] and in [5] was “inactive” in each case.
Consider `CNc1ccc2oc(C[C@H]3O[C@@]4(CC[C@H]3C)O[C@H](C(C)C(=O)c3ccc[nH]3)[C@H](C)C[C@H]4C)nc2c1C(=O)O` (some centres undefined), for which the Potency in assay [1] is 2060 nM (active); in assay [2], 11200 nM (active); in assay [3], 14500 nM (active); in assay [4], 2380 nM (active); in assay [6], 2310 nM (active); in assay [7], 22400 nM (active). The Potency entry in assay [10] was “inactive”.
Take `C[C@H]1O[C@@H](O[C@H]2CC[C@]3(C=O)C4CC[C@]5(C)[C@@H](C6=CC(=O)OC6)CC[C@]5(O)[C@@H]4CC[C@]3(O)C2)C[C@@H](O)[C@@H]1O` (some centres undefined): the Potency in assay [1] is 50.2 nM (active); in assay [6], 89.3 nM (active); in [7], 112 nM (active); in assay [8], 126 nM (active); in assay [9], 112 nM (active). The Potency result in assay [2], in assay [4] and in [5] was “inactive” in each case.
As to `CN(C)c1cc2c(cc1Sc1nc3c(N)nccc3n1CCNCC(C)(C)C)OCO2`, the Potency in assay [1] was 517 nM (active); in assay [10], 952 nM (active); in assay [11], 3790 nM (active); in assay [16], 1550 nM (active); in assay [6], 731 nM (active); in assay [7], 1120 nM (active). Further, in assay [9], the Potency is 5620 nM (active). Moreover, the Potency entry in assay [2] and in [8] was “inactive” throughout. Also, the activity was -13.6% in assay [12], -41.4% in assay [14] and -0.0762% in [15]. Also, in assay [13], the activity change, negative = inhibition was -4.13%. In addition, the Z-AUC was -1.43 in [16] (measured here: PEO1 parental Z-AUC) and -1 in [16] (measured here: PEO4 Z-AUC).
For `C=C(CO)C(=O)O[C@H]1CC(=C)[C@@H]2C[C@H](O)C(=C)[C@@H]2[C@H]2OC(=O)C(=C)[C@@H]21`, the Potency entry in [17], in assay [1], in assay [5], in assay [7], in assay [8] and in assay [9] was “inactive” throughout. In addition, in assay [3], the Potency was 2010 nM (active). For the same compound, the activity in assay [12] is -80.9%; in assay [14], -6.26%; in assay [15], -8.66%. In addition, the activity change, negative = inhibition in assay [13] was -4.37%. In assay [6], the outcome was “inactive”.
Regarding `CC(C)(NC(=O)[C@@H](N)Cc1ccc(O)cc1)C(=O)N[C@@H](Cc1cc2ccccc2[nH]1)C(=O)N[C@@H](Cc1ccccc1)C(=O)O` (H-Y[Aib][Ala(indol-2-yl)]F-OH), in assay [17], the outcome is “inactive [at 9.29 µM]”. Further, the activity change, negative = cytotoxicity was 5.29% [at 9.29 µM] (inactive) in assay [1], 2.52% [at 11.6 µM] (inactive) in [7], 14.3% [at 11.6 µM] (inactive) in assay [8] and -8.69% [at 11.6 µM] (inactive) in assay [9]. Further, the activity change, negative = inhibition in assay [2] was 11.5% [at 19.1 µM] (inactive). Further, the activity change, negative = cell killing in assay [3] was -2.68% [at 9.23 µM] (inactive). Besides, in [4], the activity change, negative = thiol reactive was 54.2% [at 11.5 µM] (inactive). Further, the redox activity (% of DA3003) in [5] is 9.88% [at 11.5 µM] (inactive). In [6], the outcome is “inactive”.
As for `CC[C@@H]1C[C@H]2CC[C@H](O2)[C@H](C)C(=O)O[C@@H](C)C[C@@H]2CC[C@@H](O2)[C@@H](C)C(=O)O[C@H](CC)C[C@H]2CC[C@H](O2)[C@H](C)C(=O)O[C@@H](C)C[C@@H]2CC[C@@H](O2)[C@@H](C)C(=O)O1`, the Potency is 1930 nM (active) in [1]; 21.6 nM (active) in assay [3]; 38.5 nM (active) in assay [6]; 398 nM (active) in [7]; 794 nM (active) in assay [8].
